Screening results deposited in PubChem BioAssay by National Center for Advancing Translational Sciences (NCATS).
Sampled rows, rich in hits. Any-hit rate of the full collection: about 8.1%.
MCF10A rereplic – induces DNA re-replication in MCF 10a normal breast cells. MCF 10A DNA re-replication, Hoechst nuclear intensity, 48 h. Potency, µM (titrated, usually from 46.1 µM), most hits filed as activators. actives 2.9% (n = 350,000). AID 624296; also: nearly all actives have a fitted effect of over 50% in size
KB-V1 MDR tox – KB-V1 MDR subline cytotoxicity; KB-V1 MDR cells viability, CellTiter-Glo, 72 h; Potency, µM (top dose mostly 46.1 µM), actives largely listed as cytotoxic; actives 3.4% (n = 400,000); AID 1347076; also: nearly all actives have a fitted effect of over 60% in size
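Cytotoxicity toward P-gp-expressing KB-V1 cells was determined as loss of CellTiter-Glo luminescence after 72 h at 37 degrees C. Compounds were tested in quantitative HTS format across a concentration range, with curves fitted to normalized data.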
KB-3-1 cytotox – kills parental KB-3-1 adenocarcinoma cells | actives 1.4% (n = 400,000) | KB-3-1 viability, CellTiter-Glo ATP luminescence, 72 h | AID 1347075 | Potency, µM (titrated, usually from 46.1 µM), usual class: cytotoxic; also: nearly all actives have a fitted effect of over 60% in size
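KB-3-1 parental drug-naive adenocarcinoma cells in DMEM/10% FBS, incubated 72 h at 37 C with pin-transferred compounds across a concentration series. Viability by CellTiter-Glo luminescence; concentration-response curves fitted after normalization.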
ELG1 DNA repair – blocks ELG1-dependent DNA repair in HEK293T cells | HEK293T ELG1-luciferase reporter, luminescence, 16 h; DNA damage induced by 5-fluorouridine | Potency, µM (doses to about 46.1 µM), usual class: inhibitors | actives 2.3% (n = 330,000) | AID 504467; also: nearly all actives have a fitted effect of over 55% in size
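Step one: seed 2,000 cells per well. Step two: pin-transfer compound or DMSO alongside 5-fluorouridine. Step three: incubate 16 hr, 37 °C, 5% CO2. Step four: add ONE-Glo, wait 30 min, read luminescence.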
SW480 rerep – inducers of DNA re-replication in SW480 colon cancer cells. SW480 DNA re-replication, Hoechst DNA content imaging, 48 h. AID 624297. Potency, µM (highest dose often 46.1 µM), usual class: activators. actives 1.8% (n = 340,000); also: nearly all actives have a fitted effect of over 55% in size
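Hoechst fluorescence of nuclei (405 nm excitation, 500-530 nm emission) measured by plate-scanning imager after 48 hr compound exposure at 37 C; re-replication scored as increased number of nuclei with elevated intensity.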
A number is an active result; [ ] = another dose, or the depositor's remark. Calls follow the shape of the dose curve; as a rule, active = well fitted curve in the direction sought with a large enough effect; inconclusive = small, poorly fitted or top-dose-only effect, or another doubt; inactive = no such curve, though single readings can be large; an effect the other way counts as inactive or inconclusive.

COC(=O)Cc1c(C)c2cc(Cl)c(OC(=O)c3ccco3)cc2oc1=O was read as MCF10A rereplic inconclusive, KB-V1 MDR tox inactive, KB-3-1 cytotox inactive, ELG1 DNA repair inactive and SW480 rerep inactive[9.22 µM].
For COCCN(C(=O)CCC(=O)Nc1cc(C)on1)C(C(=O)NC1CCCC1)c1ccc(C(C)C)cc1 (centres undefined) the results were MCF10A rereplic inactive, KB-V1 MDR tox inactive, KB-3-1 cytotox inactive, ELG1 DNA repair inactive and SW480 rerep inactive.
Screening COc1ccc(/C(C)=N/OCC(=O)N=Nc2c(O)[nH]c3ccc(Br)cc23)cc1 returned MCF10A rereplic inactive, KB-V1 MDR tox inactive, KB-3-1 cytotox inactive, ELG1 DNA repair inconclusive and SW480 rerep inactive.
COc1ccc(S(=O)(=O)N2CCC(C(=O)Nc3nnc(CCN4CCCCC4)s3)CC2)cc1 was read as MCF10A rereplic inactive, KB-V1 MDR tox inactive, KB-3-1 cytotox inactive, ELG1 DNA repair inactive and SW480 rerep inactive.
CC(C)CC(=O)NC(NC(=S)Nc1sc2c(c1C#N)CCCC2)C(Cl)(Cl)Cl (centres undefined) was read as MCF10A rereplic 16µM, KB-V1 MDR tox inactive, KB-3-1 cytotox inconclusive, ELG1 DNA repair inactive and SW480 rerep inactive.
Screening COc1cccc2cc(-c3nc4ccccc4[nH]3)c(=O)oc12 returned MCF10A rereplic inactive, KB-V1 MDR tox inactive, KB-3-1 cytotox inactive, ELG1 DNA repair inconclusive and SW480 rerep inconclusive.
Cc1ccc(-n2c(SCC(=O)c3c(N)n(C)c(=O)n(C)c3=O)nc3sc4c(c3c2=O)CCCC4)c(C)c1 was read as MCF10A rereplic inconclusive, KB-V1 MDR tox 20.6µM, KB-3-1 cytotox inconclusive, ELG1 DNA repair inconclusive and SW480 rerep inactive.
`C/C(=N\NC(=O)C(c1ccccc1)c1ccccc1)c1ccccn1` gave MCF10A rereplic inconclusive, KB-V1 MDR tox inactive, KB-3-1 cytotox 13µM, ELG1 DNA repair inactive and SW480 rerep inactive.
Screening O=c1c2c(nc3cc(-c4cccc(F)c4)[nH]n13)CCC2 returned MCF10A rereplic inactive, KB-V1 MDR tox inactive, KB-3-1 cytotox inactive, ELG1 DNA repair inconclusive and SW480 rerep inactive.
For COc1ccc(-c2sc3ccc(OC)cc3c2C#Cc2cncn2C)cc1 the results were MCF10A rereplic inconclusive, KB-V1 MDR tox inconclusive, KB-3-1 cytotox inconclusive, ELG1 DNA repair 5.8µM and SW480 rerep inactive.
CS(=O)(=O)N(CC(=O)Nc1cc(Cl)ccc1Cl)c1ccccc1 was read as MCF10A rereplic inactive, KB-V1 MDR tox 16µM, KB-3-1 cytotox inactive, ELG1 DNA repair inactive and SW480 rerep inactive.
Cc1ccc(NC(=O)c2cc(-c3ccccc3)nn2-c2ccccc2)c(Br)c1 was read as MCF10A rereplic inconclusive, KB-V1 MDR tox inactive, KB-3-1 cytotox inconclusive, ELG1 DNA repair inactive and SW480 rerep inactive.
`Cc1cc(C)cc(-n2c3ccc(NC(=O)Cc4cccc5ccccc45)cc3c(=O)n2C)c1` gave KB-V1 MDR tox inconclusive and KB-3-1 cytotox 5.2µM.
For COc1cccc(-n2c(SCC(=O)Nc3sc4c(c3C(N)=O)CCC4)nc3ccccc3c2=O)c1 the results were MCF10A rereplic inactive, KB-V1 MDR tox inconclusive, KB-3-1 cytotox inactive, ELG1 DNA repair 6.51µM and SW480 rerep inactive.
`Fc1ccc(N2N=C(c3cccs3)CC2c2ccccc2)cc1` (centres undefined) gave MCF10A rereplic 2.6µM, KB-V1 MDR tox inactive, KB-3-1 cytotox inactive, ELG1 DNA repair inconclusive and SW480 rerep 5.8µM.
For CCOC(=O)c1c(-c2ccc(C)o2)csc1NC(=O)CSc1nnc(C)s1 the results were MCF10A rereplic inactive, KB-V1 MDR tox inactive, KB-3-1 cytotox inactive, ELG1 DNA repair inconclusive and SW480 rerep inactive.
`O=C(CCC(=O)Nc1ccc(F)cc1)N/N=C/c1ccccc1` gave MCF10A rereplic inactive, KB-V1 MDR tox inactive, KB-3-1 cytotox inactive, ELG1 DNA repair inactive and SW480 rerep inactive.
`Cc1ccc2nc(SCC(=O)Nc3ccc(F)c([N+](=O)[O-])c3)[nH]c2c1` gave MCF10A rereplic inconclusive, KB-V1 MDR tox 20.6µM, KB-3-1 cytotox inactive, ELG1 DNA repair inconclusive and SW480 rerep inactive.
Screening COc1ccc(NC(=O)COC(=O)Cc2cccs2)cc1Cl returned KB-V1 MDR tox inactive and KB-3-1 cytotox inactive.
CC1CN(Cc2ccccc2)c2ccccc2NC1=S (centres undefined) was read as MCF10A rereplic inactive, KB-V1 MDR tox 20.6µM, KB-3-1 cytotox inconclusive, ELG1 DNA repair inactive and SW480 rerep inactive.
Screening COc1ccccc1-c1cc(C(F)(F)F)nc(S(=O)(=O)CCCC(=O)Nc2cc(C)on2)n1 returned MCF10A rereplic 21µM, KB-V1 MDR tox inconclusive, KB-3-1 cytotox inconclusive, ELG1 DNA repair inconclusive and SW480 rerep 16µM.
Screening Cc1cc(N2CC(C)OC(C)C2)n2cc(-c3ccccc3)nc2n1 (centres undefined) returned MCF10A rereplic inactive, KB-V1 MDR tox inactive, KB-3-1 cytotox inactive, ELG1 DNA repair inactive and SW480 rerep inactive.
Screening CCN(CC)CCCN(CC(=O)N(C)Cc1ccccc1)C(=O)c1ccc([N+](=O)[O-])cc1 returned MCF10A rereplic inactive, KB-V1 MDR tox inactive, KB-3-1 cytotox inactive, ELG1 DNA repair inactive and SW480 rerep inactive.
Screening Cc1cc(N2CCCCC2)nc(NCc2ccccc2)n1 returned MCF10A rereplic inconclusive, KB-V1 MDR tox inconclusive, KB-3-1 cytotox 16µM, ELG1 DNA repair inconclusive and SW480 rerep inconclusive.
O=C(Cc1ccsc1)Nc1ccc(S(=O)(=O)C(F)F)cc1 was read as MCF10A rereplic inactive, KB-V1 MDR tox inactive, KB-3-1 cytotox inactive, ELG1 DNA repair inactive and SW480 rerep inactive.
`CCc1nnc(NS(=O)(=O)c2ccc(N/C=C\C(=O)c3ccc4ccccc4c3)cc2)s1` gave MCF10A rereplic 23µM, KB-V1 MDR tox inactive, KB-3-1 cytotox inactive, ELG1 DNA repair inactive and SW480 rerep inactive.
Screening CC(C)OC(=O)c1nnn(-c2nonc2N)c1CN1CCc2ccccc2C1 returned MCF10A rereplic inactive, KB-V1 MDR tox 6.5µM, KB-3-1 cytotox inactive, ELG1 DNA repair inactive and SW480 rerep inactive.
Screening Cc1cc(C)c2c(n1)nn1c(NCCCN(C)C)cc(C)nc21 returned MCF10A rereplic inconclusive, KB-V1 MDR tox inactive, KB-3-1 cytotox inactive, ELG1 DNA repair inactive and SW480 rerep 21µM.
Screening COc1cc(OC)cc(C(=O)Nc2nc(-c3ccccc3)c(-c3ccccc3)o2)c1 returned MCF10A rereplic inactive, KB-V1 MDR tox inactive, KB-3-1 cytotox inconclusive, ELG1 DNA repair 13µM and SW480 rerep inconclusive.
`Cc1nn(-c2ccccc2)cc1/C=N/NC(N)=S` gave MCF10A rereplic inconclusive, KB-V1 MDR tox 16.4µM, KB-3-1 cytotox inconclusive, ELG1 DNA repair inconclusive and SW480 rerep inactive[9.22 µM].
For Cc1nc(N2CCN(Cc3ccc4c(c3)OCO4)CC2)c2oc3ccccc3c2n1 the results were MCF10A rereplic 11.6µM, KB-V1 MDR tox inconclusive, KB-3-1 cytotox inconclusive and SW480 rerep inconclusive.
CC(OC(=O)C1CSC2(C)CCC(=O)N12)C(=O)Nc1cccc(C#N)c1 (centres undefined) was read as MCF10A rereplic inactive, KB-V1 MDR tox inactive, KB-3-1 cytotox inactive, ELG1 DNA repair inactive and SW480 rerep inactive.
For Cc1ccc(NC(=O)Cn2c(=O)n(CCCCCC(=O)NCc3ccc(F)cc3)c(=O)c3sccc32)c(C)c1 the results were KB-V1 MDR tox inactive and KB-3-1 cytotox inactive.
